Source: article PMC13494018
Unmarked numbers belong to inactive results. The rule behind the calls is not given here.

B1: design_600_24101276-ad9d-4944-b73e-53bb160363ad_1742_dldesign_0_cycle1_af2pred (protein)
chain: MEEKYKKAKELLEKAKEEFKKGNYEKALKLAAESVALGYEALGDEEEAKKAKEKAEEALKNPETLGAVAGELLAEAKGLVHLLEIKIN
B2: design_600_24101276-ad9d-4944-b73e-53bb160363ad_953_dldesign_0_cycle1_af2pred (protein)
chain: DAKKAAADALVATAAAEDPSLKPLAQEVADKAIASEDGLKAAKEGMTALAKKYPEYAKAFAAAMQAFYETYNEAEFKKKKA
B3: design_600_24101276-ad9d-4944-b73e-53bb160363ad_1218_dldesign_0_cycle1_af2pred (protein)
chain: DEEKKKKAAEALDKAAELAKKAAEDEKYLPEALKALKETAKLAGEALGAEAAHAILEARAVVKAKGKEGAKEAAEVLEELRKKVR
B4: design_600_24101276-ad9d-4944-b73e-53bb160363ad_1283_dldesign_0_cycle1_af2pred (protein)
chain: EEEKKEIAKKTEEYYKELLKVAKEVAAKDPSKKPELAKLTDEAAQYVAEAKAGLNPEEALEKVKKLLEEAKKIA
B5: design_600_24101276-ad9d-4944-b73e-53bb160363ad_1035_dldesign_0_cycle1_af2pred (protein)
chain: EKLEEAEKERDKAVDKLAALVAKALGPEAGAKARAAAKKGLAALKAVVAEAAKTSGLTAELAKALHEVYQATAEAELLKKK
B6: design_600_24101276-ad9d-4944-b73e-53bb160363ad_1344_dldesign_0_cycle1_af2pred (protein)
chain: SFKKEAAIESSKELLDQAVAAAKADPARATEIAKTGLKKATERAKKAGEEAYKTVKEYGEKLLAEVEAAAKAAA
B7: design_600_24101276-ad9d-4944-b73e-53bb160363ad_769_dldesign_0_cycle1_af2pred (protein)
chain: NEELIKFKAKAYSTAYSTAHTVAAAEKIAKTGTPEEAAKAKAAAAKALARLKEVGKEAKKKGPEYAKAFEEAAKEGEKVLKELLA
B8: design_600_24101276-ad9d-4944-b73e-53bb160363ad_894_dldesign_0_cycle1_af2pred (protein)
chain: MTVEEYLKQAKEAGEEAIKILKETAKKDPSSKDVADMLIKAVETTLKEGSEKAKKEGAEKAKQLLEKMKLGLRTAKRLLENVERSE
B9: design_600_24101276-ad9d-4944-b73e-53bb160363ad_1126_dldesign_0_cycle1_af2pred (protein)
chain: SEEAKKLLEELKKAAEEAIAKAKELEKEDPAKAAEYAKKALKELRAKGKEIAELDPAFAPEAGAEVQKVQEYRAEAEAKALRKK
B10: design_600_24101276-ad9d-4944-b73e-53bb160363ad_1497_dldesign_0_cycle1_af2pred (protein)
chain: DEAHKRAKALYEEDRALQKELRKKAKEAKEMAKEFADDPVWKAKAEEASKLNLQALFDPENKETREKGEKTYEEVYKKYKELKKKK
B11: design_600_24101276-ad9d-4944-b73e-53bb160363ad_1238_dldesign_0_cycle1_af2pred (protein)
chain: AVKEQAKALAEAGLKADVETAKKYAAAAVLLAFDSSDTEDVKYAAELLKKAAKEATDPEKKEAFERAARVVERAAEDMRKAEER
B12: design_600_24101276-ad9d-4944-b73e-53bb160363ad_1440_dldesign_0_cycle1_af2pred (protein)
chain: SEKVKKDSEAIRKLVKAVKEAGKAAKAAAKAAPEVAAVAEAAQKASAQLVFEALDEENIEEAAKKAEEAIKAAAEAVKAAAKAAK
B13: design_600_24101276-ad9d-4944-b73e-53bb160363ad_1181_dldesign_0_cycle1_af2pred (protein)
chain: AAEEEIKKAITEAKDAALDSAYIAAKDPSKAAEAEAAYNAALGKLEEALKVLDEETRKKAIQSVKNIRDSTYEASKKSLKS
B14: design_600_24101276-ad9d-4944-b73e-53bb160363ad_1044_dldesign_0_cycle1_af2pred (protein)
chain: MTPEERKALALKEQAEHTAKAGKKLGAKDPEAALKAAERLKKLAERAKKTGTEEGKEAAKLAEEYAKELEKLAKKAKE
B15: design_600_24101276-ad9d-4944-b73e-53bb160363ad_1688_dldesign_0_cycle1_af2pred (protein)
chain: GLKEEGKKKIKEIKELAKKALENPEKAEEYVKKARELAKEVAEKLPELGKEAAEAAQEALENRAEGKAKLAREK
B16: design_600_24101276-ad9d-4944-b73e-53bb160363ad_1012_dldesign_0_cycle1_af2pred (protein)
chain: VEELVKKAAEKKEKAVELIDEGKLEEAEKEAEELKKLAEEIKKKDPKLGEEALKGARALKRLIKEAKEAEEK
B17: design_600_24101276-ad9d-4944-b73e-53bb160363ad_1735_dldesign_0_cycle1_af2pred (protein)
chain: SEEEEKLREENRKIAEKERNAHVAKAAAKLVEKATPEEAVAILEKAAKAASDTEFFLALAKKVKAEGKKGVKEAVKALKKRAKEL
B18: design_600_24101276-ad9d-4944-b73e-53bb160363ad_1404_dldesign_0_cycle1_af2pred (protein)
chain: SLKEEIKNKEKSGKNNVEAAKMAAEEGDITFAKSAIAAAKKAIEQLKELAKKATPEVAKEGKEAAEKLEKEREEAEKLLKKKEA
B19: design_600_24101276-ad9d-4944-b73e-53bb160363ad_984_dldesign_0_cycle1_af2pred (protein)
chain: AKEEDLKKAEEELKKFAEEAAKELKEAGAKKQDIESTKEYGEHRAEAVVTTSKKKGLSPEELKKLVKEAKERIKKYKENKL

These binders were tested against VTCN1, Q7Z7D3.
Chain of VTCN1, Q7Z7D3 (Q7Z7D3 whole entry): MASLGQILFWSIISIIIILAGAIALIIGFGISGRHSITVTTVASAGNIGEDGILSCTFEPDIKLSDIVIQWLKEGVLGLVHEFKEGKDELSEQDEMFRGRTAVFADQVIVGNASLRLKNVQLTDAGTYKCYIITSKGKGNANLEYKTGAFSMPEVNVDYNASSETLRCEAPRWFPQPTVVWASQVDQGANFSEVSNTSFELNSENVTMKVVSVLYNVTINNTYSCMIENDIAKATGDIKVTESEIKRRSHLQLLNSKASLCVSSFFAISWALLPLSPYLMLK

Binder | binding in a display sort
B1 | not found
B2 | not found
B3 | not found
B4 | not found
B5 | binds (active)
B6 | not found
B7 | not found
B8 | not found
B9 | not found
B10 | not found
B11 | not found
B12 | not found
B13 | not found
B14 | not found
B15 | not found
B16 | not found
B17 | not found
B18 | not found
B19 | not found
